Measurements reported in PubChem BioAssay AID1159580 (chemical genetic matrix, 2015).
Several values for one entry are separate records, joined by “and”; a condition that tells them apart may be missing. Equal entries are not always repeated. Hit rate of the full screen: of about 5,500 compounds, about 2,000 (36%) were called active. Not shown: some 18% with an inconclusive outcome. No stated cut-off is given here; in the data, active means normalized growth mostly below about 0.91 (no sharp cut-off); inconclusive means no clear call, values can overlap the other calls; inactive means mostly above about 0.92. Some of the results follow.

Assay: chemical genetic growth profiling, strain panel (AID 1159580);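 further: tested at 20 µM; growth read once vehicle control cultures reached saturation at 30 °C; 1 = growth at the plate median or of vehicle wells; lower values mean less growth of the strain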
Settings: S. cerevisiae deletion strains, growth OD

Measured: normalized growth

COc1ccc(Cl)cc1C(=O)NCCc1ccc(S(=O)(=O)NC(=O)NC2CCCCC2)cc1
inactive: locus YAL013W, strain DEP1, hits give low values 0.982 | locus YAL021C, strain ccr4, hits give low values 1.01 | locus YAL026C, strain drs2, hits give low values 1 | locus YAL030W, strain snc1, hits give low values 1 | locus YAL040C, strain CLN3, hits give low values 0.984 | locus YBL061C, strain skt5, hits give low values 1 | locus YBR009C, strain hhf1, hits give low values 0.993 | locus YBR021W, strain FUR4, hits give low values 1.03 | locus YBR023C, strain chs3, hits give low values 1 | locus YBR171W, strain sec66, hits give low values 1.01 | locus YBR229C, strain ROT2, hits give low values 0.956 | locus YBR231C, strain swc5, hits give low values 0.997 | locus YBR279W, strain paf1, hits give low values 1.01 | locus YCL011C, strain gbp2, hits give low values 1.01 | locus YCL016C, strain dcc1, hits give low values 0.992 | locus YCL029C, strain bik1, hits give low values 0.99 | locus YCL061C, strain MRC1 (second series), hits give low values 1 | locus YCL061C, strain MRC1, hits give low values 1 | locus YCL069W, strain vba3, hits give low values 1 | locus YCR088W, strain abp1, hits give low values 1.01 | locus YDL005C, strain med2, hits give low values 1.01 | locus YDL035C, strain GPR1, hits give low values 0.973 | locus YDL040C, strain nat1, hits give low values 1 | locus YDL074C, strain BRE1, hits give low values 0.909 | locus YDL101C, strain DUN1, hits give low values 0.978 | locus YDL134C, strain PPH21, hits give low values 0.976 | locus YDL185W, strain tfp1, hits give low values 0.959 | locus YDL192W, strain arf1, hits give low values 0.997 | locus YDR001C, strain nth1, hits give low values 1 | locus YDR069C, strain doa4, hits give low values 1.01 | locus YDR101C, strain arx1, hits give low values 1.01 | locus YDR137W, strain rgp1, hits give low values 0.973 | locus YDR150W, strain NUM1, hits give low values 0.971 | locus YDR159W, strain sac3, hits give low values 1.01 | locus YDR162C, strain NBP2, hits give low values 0.903 | locus YDR195W, strain ref2 0.927 | locus YDR297W, strain sur2, hits give low values 1 | locus YDR318W, strain mcm21, hits give low values 1.02 | locus YDR334W, strain swr1, hits give low values 0.993 | locus YDR335W, strain msn5, hits give low values 1.01 | locus YDR363W, strain ESC2, hits give low values 0.968 | locus YDR388W, hits give low values 0.995 | locus YDR392W, strain spt3, hits give low values 0.918 | locus YDR502C, strain sam2, hits give low values 0.989 | locus YEL003W, strain gim4, hits give low values 0.997 | locus YEL037C, strain rad23, hits give low values 1 | locus YEL061C, strain CIN8 (second series), hits give low values 0.996 | locus YEL061C, strain CIN8, hits give low values 0.984 | locus YER002W, strain NOP16, hits give low values 1.02 | locus YER015W, strain faa2, hits give low values 1 | locus YER016W, strain bim1, hits give low values 1 | locus YER110C, hits give low values 0.999 | locus YER111C, strain swi4, hits give low values 1 | locus YER155C, strain BEM2 (second series), hits give low values 0.996 | locus YER155C, strain BEM2, hits give low values 0.994 | locus YER167W, strain BCK2, hits give low values 1.01 | locus YFR010W, strain ubp6, hits give low values 1.01 | locus YGL078C, strain dbp3, hits give low values 0.979 | locus YGL086W, strain mad1, hits give low values 1.02 | locus YGL167C, strain pmr1, hits give low values 1 | locus YGL173C, strain kem1, hits give low values 1 | locus YGL227W, strain vid30, hits give low values 0.998 | locus YGL240W, strain doc1, hits give low values 0.994 | locus YGL248W, strain PDE1, hits give low values 0.973 | locus YGL253W, strain hxk2, hits give low values 1 | locus YGR078C, strain PAC10, hits give low values 0.958 | locus YGR135W, strain pre9, hits give low values 0.979 | locus YGR229C, strain SMI1, hits give low values 0.954 and 0.937 | locus YGR252W, strain gcn5, hits give low values 1.12 | locus YHR013C, strain ard1, hits give low values 0.969 | locus YHR027C, strain rpn1, hits give low values 1.01 | locus YHR030C, strain SLT2, hits give low values 1 and 0.996 | locus YHR079C, strain IRE1 (second series), hits give low values 1.01 | locus YHR079C, strain IRE1, hits give low values 0.993 | locus YHR094C, strain hxt1, hits give low values 0.996 | locus YHR129C, strain ARP1, hits give low values 0.993 | locus YHR142W, strain chs7, hits give low values 1.01 | locus YHR200W, strain rpn10, hits give low values 1.01 | locus YIL066C, strain RNR3, hits give low values 0.962 | locus YIL073C, strain SPO22, hits give low values 1.06 | locus YIL125W, strain kgd1, hits give low values 0.998 | locus YIR030C, strain dcg1, hits give low values 1.01 | locus YJL092W, strain hpr5, hits give low values 1 | locus YJL095W, strain BCK1 (second series), hits give low values 0.997 | locus YJL095W, strain BCK1, hits give low values 0.963 and 0.978 | locus YJL115W, strain asf1, hits give low values 1 | locus YJL129C, strain trk1, hits give low values 0.994 | locus YJL134W, strain LCB3, hits give low values 0.993 | locus YJL154C, strain vps35, hits give low values 0.996 | locus YJL164C, strain tpk1, hits give low values 0.995 | locus YJL166W, strain qcr8, hits give low values 1.01 | locus YJL168C, strain set2, hits give low values 0.998 | locus YJL187C, strain SWE1 (second series), hits give low values 0.943 | locus YJL187C, strain SWE1, hits give low values 1.01 | locus YJR043C, strain POL32, hits give low values 1.03 | locus YJR066W, strain TOR1, hits give low values 0.934
